# Measured values published in PubChem BioAssay (Tox21).
# Values joined by “and” are separate entries in the source; they are usually repeats but may differ in a detail not shown here. Identical values can stand only once. A number with no mark means an inactive call. Inconclusive results are not listed. Entries that show only a call come without a potency. Active and inactive are the calls of the source. Unless noted, the call rests on the fitted dose curve.
# Tests used:
# [1] = Nuclear factor erythroid 2-related factor 2/antioxidant responsive element (Nrf2/ARE) small molecule agonists: luciferase reporter gene qHTS assay in human keratinocytes (AID 1919969); further: nearly all actives have a fitted effect of over 35% in size; further: potency means the concentration at half of the fitted maximal effect
# [2] = target: Gonadotropin-releasing hormone receptor (Homo sapiens) (UniProt P30968); experiment: Human gonadotropin-releasing hormone receptor (GnRHR) small molecule agonists, calcium flux assay in GnRHR-HEK293 cells (AID 1920063); further: nearly all actives have a fitted effect of over 35% in size
# Sequence of Gonadotropin-releasing hormone receptor (Homo sapiens) (P30968 whole entry, looked up): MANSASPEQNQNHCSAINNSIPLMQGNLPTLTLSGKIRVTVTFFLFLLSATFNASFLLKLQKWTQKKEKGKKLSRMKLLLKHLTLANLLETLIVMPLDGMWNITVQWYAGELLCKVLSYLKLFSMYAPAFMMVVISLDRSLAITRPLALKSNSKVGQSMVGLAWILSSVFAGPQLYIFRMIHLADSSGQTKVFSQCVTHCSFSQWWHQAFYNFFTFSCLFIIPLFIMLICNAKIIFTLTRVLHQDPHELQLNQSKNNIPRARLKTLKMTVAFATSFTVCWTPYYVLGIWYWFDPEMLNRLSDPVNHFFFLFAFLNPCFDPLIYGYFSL
# Procedure, shortened: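 HEK293 cells stably expressing human GnRHR were dye-loaded for 1 h at 37 C. Compound was added in agonist mode and fluorescence (Ex/Em 480/540) recorded kinetically for 3 min. Fifteen concentrations, triplicates.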
# [3] = target: KiSS-1 receptor (Homo sapiens) (UniProt Q969F8); experiment: Human kisspeptin (KISS1R) small molecule agonists, calcium flux assay in KISS1R-HEK293 cells (AID 1920064; active means well fitted activation curve with a large enough effect in the repeat runs)
# Sequence of KiSS-1 receptor (Homo sapiens) (Q969F8 whole entry, looked up): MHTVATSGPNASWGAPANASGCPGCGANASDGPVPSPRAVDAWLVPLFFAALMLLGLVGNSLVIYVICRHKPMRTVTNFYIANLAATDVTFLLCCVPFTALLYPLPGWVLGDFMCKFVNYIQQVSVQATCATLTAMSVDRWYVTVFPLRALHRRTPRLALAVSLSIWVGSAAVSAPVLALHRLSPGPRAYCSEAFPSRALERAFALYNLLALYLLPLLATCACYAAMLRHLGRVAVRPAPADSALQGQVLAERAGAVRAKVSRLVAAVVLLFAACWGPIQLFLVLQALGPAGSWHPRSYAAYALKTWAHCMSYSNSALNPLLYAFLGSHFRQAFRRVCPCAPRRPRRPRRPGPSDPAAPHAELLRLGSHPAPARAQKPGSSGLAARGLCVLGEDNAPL
# Procedure, shortened: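 HEK293 cells stably expressing human KISS1R were loaded with calcium dye for 1 h at 37 C, then given compound; fluorescence (Ex/Em 480/540) was read kinetically for 3 min. Fifteen concentrations, triplicate.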
# [4] = G protein-coupled receptor (GPCR) small molecule agonists, calcium flux assay: HEK293 wild type cell line counter screen (AID 1920065)
# Procedure, shortened: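 Wild-type HEK293 cells plated 18 h, loaded with calcium dye 1 h at 37 C, then compounds added in agonist mode (ATP as positive control). Kinetic fluorescence Ex/Em 480/540 recorded 3 min at 1 sec intervals; 15 concentrations, triplicate.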
# [5] = p53 small molecule agonists, cell-based qHTS assay with human liver microsomes: qHTS cell viability counter screen (AID 1963579); further: nearly all actives have a fitted effect of over 45% in size
# Procedure, shortened: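 Luminescent CellTiter-Glo read-out, 30 min at room temperature, gauged cytotoxicity in p53RE-bla cells exposed 16 h at 37 C to DMSO-dissolved compounds with metabolic activation by human liver microsomes and NADPH, each 0.5 mg/mL final.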
# [6] = p53 small molecule agonists, cell-based qHTS assay with rat liver microsomes: qHTS cell viability counter screen (AID 1963580); further: nearly all actives have a fitted effect of over 45% in size; further: potency means the concentration at half of the fitted maximal effect
# Procedure, shortened: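 p53RE-bla HCT-116 cells (4,000/well) rested 5 h at 37 C, then given Tox21 compounds in DMSO with rat liver microsomes (0.5 mg/mL final) plus NADPH (0.5 mg/mL final) for 16 h at 37 C. Viability read by CellTiter-Glo luminescence after 30 min at room temperature.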
# [7] = p53 small molecule agonists, cell-based qHTS assay: qHTS cell viability counter screen (AID 1963581); further: nearly all actives have a fitted effect of over 45% in size
# Procedure, shortened: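 p53RE-bla HCT-116 cells, compounds added 5 h after plating and incubated 16 h at 37 C. Cytotoxicity measured in the same wells as intracellular ATP by CellTiter-Glo luminescence after 30 min at room temperature.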
# [8] = target: 5-hydroxytryptamine receptor 2A (Homo sapiens) (UniProt P28223); experiment: 5-hydroxytryptamine receptor 2A (HTR2A) small molecule antagonists, cell-based qHTS assay (AID 1963586); further: nearly all actives have a fitted effect of over 45% in size
# Sequence of 5-hydroxytryptamine receptor 2A (Homo sapiens) (P28223 whole entry, looked up): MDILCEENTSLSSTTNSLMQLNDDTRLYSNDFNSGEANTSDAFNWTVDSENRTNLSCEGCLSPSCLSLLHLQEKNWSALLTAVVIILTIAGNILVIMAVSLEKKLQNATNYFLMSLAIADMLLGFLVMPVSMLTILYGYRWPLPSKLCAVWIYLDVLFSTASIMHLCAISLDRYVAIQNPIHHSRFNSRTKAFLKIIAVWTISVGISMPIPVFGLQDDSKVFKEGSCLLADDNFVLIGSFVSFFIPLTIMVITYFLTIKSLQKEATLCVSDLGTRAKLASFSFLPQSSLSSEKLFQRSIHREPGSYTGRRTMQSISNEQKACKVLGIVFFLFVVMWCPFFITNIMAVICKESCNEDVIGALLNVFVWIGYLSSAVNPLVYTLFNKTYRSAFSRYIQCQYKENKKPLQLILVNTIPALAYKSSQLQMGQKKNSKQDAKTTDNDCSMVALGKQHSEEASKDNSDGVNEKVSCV
# Procedure, shortened: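 Antagonist-mode intracellular calcium assay: DOI (4 nM) added after 5 min compound pre-incubation at room temperature to dye-loaded HTR2A-CHO cells. Fluorescence followed for 3 min, sampled every second.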
# [9] = target: 5-hydroxytryptamine receptor 2A (Homo sapiens) (UniProt P28223); experiment: 5-hydroxytryptamine receptor 2A (HTR2A) small molecule agonists, cell-based qHTS assay (AID 1963587); further: nearly all actives have a fitted effect of over 30% in size; further: potency means the concentration at half of the fitted maximal effect
# Procedure, shortened: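 HTR2A-CHO cells, plated 18 h at 37 C/5% CO2, dye-loaded 1 h at 37 C; compounds in DMSO added by pin tool (agonist mode). Intracellular calcium flux read as kinetic fluorescence on FDSS over 2 min at 1 s intervals.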
# [10] = target: Muscarinic acetylcholine receptor M1 (Homo sapiens) (UniProt P11229); experiment: Cholinergic receptor muscarinic 1 (CHRM1) small molecule antagonists, cell-based qHTS assay (AID 1963588); further: nearly all actives have a fitted effect of over 40% in size
# Sequence of Muscarinic acetylcholine receptor M1 (Homo sapiens) (P11229 whole entry, looked up): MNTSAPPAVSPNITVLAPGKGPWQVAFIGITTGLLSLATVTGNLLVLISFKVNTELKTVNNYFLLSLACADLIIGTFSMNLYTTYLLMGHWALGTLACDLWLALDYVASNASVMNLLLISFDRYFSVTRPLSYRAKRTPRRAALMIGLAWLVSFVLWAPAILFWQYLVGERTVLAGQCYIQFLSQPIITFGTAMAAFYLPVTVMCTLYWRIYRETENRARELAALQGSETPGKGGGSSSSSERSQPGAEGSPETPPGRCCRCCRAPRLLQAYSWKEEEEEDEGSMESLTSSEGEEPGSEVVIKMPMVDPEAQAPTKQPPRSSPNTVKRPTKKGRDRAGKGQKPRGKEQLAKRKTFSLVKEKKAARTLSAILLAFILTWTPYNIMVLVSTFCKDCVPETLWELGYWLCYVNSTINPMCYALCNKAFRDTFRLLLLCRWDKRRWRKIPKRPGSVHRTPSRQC
# Procedure, shortened: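 CHRM1-CHO calcium-flux assay, antagonist mode. Cells were seeded 18 h, dye-loaded 1 h at 37 C and given compound for 5 min at RT, then acetylcholine was added at 50nM. FDSS fluorescence was read 3 min; 15 concentrations, three runs.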
# [11] = cAMP Responsive Elements (CRE) small molecule agonists, cell-based qHTS assay (AID 1963590)
# Procedure, shortened: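 CRE-bla HEK 293T cells, 2,000/well in DMEM with 10% dialyzed FBS and 25 mM HEPES, pre-incubated 18 h at 37 C, then exposed to compound 3 h at 37 C. Beta-lactamase reporter read with LiveBLAzer B/G FRET substrate after 2 h at room temperature.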
# [12] = cAMP Responsive Elements (CRE) small molecule antagonists, cell-based qHTS assay (AID 1963591; active means well fitted inhibition curve with a large enough effect in the signal ratio in the repeat runs, not every such curve was filed as active; the % refers to the signal ratio)
# Procedure, shortened: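 CRE-bla HEK293T cells plated 18 h, then given compound plus NKH477 at 0.25 uM final for 3 h at 37C. Beta-lactamase reporter read with LiveBLAzer B/G FRET substrate after 2 h at room temperature.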
# [13] = target: Beta-2 adrenergic receptor (Homo sapiens) (UniProt P07550); experiment: Adrenergic beta2 receptor (ADRB2) small molecule antagonists, cell-based qHTS assay (AID 1963592); further: series mostly up to about 92 µM; nearly all actives have a fitted effect of over 50% in size
# Sequence of Beta-2 adrenergic receptor (Homo sapiens) (P07550 whole entry, looked up): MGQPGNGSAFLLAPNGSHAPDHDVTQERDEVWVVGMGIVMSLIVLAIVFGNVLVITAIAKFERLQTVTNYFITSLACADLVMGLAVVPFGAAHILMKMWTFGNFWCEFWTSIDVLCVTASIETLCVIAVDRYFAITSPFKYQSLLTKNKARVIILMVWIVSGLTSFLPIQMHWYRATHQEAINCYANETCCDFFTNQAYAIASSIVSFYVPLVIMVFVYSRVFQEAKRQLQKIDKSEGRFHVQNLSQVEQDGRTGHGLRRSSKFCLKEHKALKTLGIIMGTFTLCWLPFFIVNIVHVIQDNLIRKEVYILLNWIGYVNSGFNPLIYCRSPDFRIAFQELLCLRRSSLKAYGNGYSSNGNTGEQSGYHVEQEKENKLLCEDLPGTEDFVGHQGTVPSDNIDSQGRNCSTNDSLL
# Procedure, shortened: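 Cells (CHO, stable ADRB2 overexpression) incubated 18-20hr at 37C; compounds added from DMSO; agonist mix (1nM isoproterenol, 100uM IBMX, 25uM Ro-20-1724) added; 0.5hr RT; d2-cAMP and anti-cAMP-cryptate added; 1hr RT; 665/615 nm read.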
# [14] = target: D(2) dopamine receptor (Homo sapiens) (UniProt P14416); experiment: Dopamine D2 receptor (DRD2) small molecule antagonists, cell-based qHTS assay (AID 1963595; active means well fitted inhibition curve with a large enough effect in the signal ratio in the repeat runs, with a control signal flat; the % refers to the signal ratio)
# Sequence of D(2) dopamine receptor (Homo sapiens) (P14416 whole entry, looked up): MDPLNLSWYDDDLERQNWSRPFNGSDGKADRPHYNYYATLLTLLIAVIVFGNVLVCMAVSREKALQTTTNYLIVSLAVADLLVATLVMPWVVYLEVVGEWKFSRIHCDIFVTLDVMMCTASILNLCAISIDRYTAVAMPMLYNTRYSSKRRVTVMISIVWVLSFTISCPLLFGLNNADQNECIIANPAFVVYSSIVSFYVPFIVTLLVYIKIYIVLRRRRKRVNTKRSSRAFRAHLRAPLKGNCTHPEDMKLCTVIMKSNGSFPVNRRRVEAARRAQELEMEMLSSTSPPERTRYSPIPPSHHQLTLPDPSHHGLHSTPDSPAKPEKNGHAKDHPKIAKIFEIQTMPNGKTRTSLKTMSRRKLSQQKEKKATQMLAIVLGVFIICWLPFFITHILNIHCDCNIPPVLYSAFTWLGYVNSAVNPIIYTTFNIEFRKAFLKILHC
# Procedure, shortened: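 Human DRD2 antagonist qHTS measuring cAMP by HTRF. The cells are exposed to compound for 10 min, then to NKH477 (200 nM) and quinpirole (12 nM) for 30 min at RT, with Ro20-1724 (0.1 mM) present throughout.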
# [15] = p53 small molecule agonists, cell-based qHTS assay with rat liver microsomes (AID 1963578)
# Procedure, shortened: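 Rat liver microsome activation: microsomes 0.5 mg/mL, NADPH 0.5 mg/mL final; p53RE-bla cells, 16 h 37 C; LiveBLAzer readout, 2 h RT dark.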
# [16] = target: Muscarinic acetylcholine receptor M1 (Homo sapiens) (UniProt P11229); experiment: Cholinergic receptor muscarinic 1 (CHRM1) small molecule agonists, cell-based qHTS assay (AID 1963589); further: nearly all actives have a fitted effect of over 35% in size
# Procedure, shortened: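 CHO cells stably expressing human CHRM1 were loaded with calcium dye for 1 h at 37 C, then compound was added in agonist mode. Intracellular calcium fluorescence was followed kinetically at 1 s intervals. Fifteen concentrations were tested in three independent runs.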
# [17] = target: Beta-2 adrenergic receptor (Homo sapiens) (UniProt P07550); experiment: Adrenergic beta2 receptor (ADRB2) small molecule agonists, cell-based qHTS assay (AID 1963593);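 further: CHO cells stably overexpressing human ADRB2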
# Procedure, shortened: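 CHO cells stably over-expressing ADRB2 were plated overnight at 37C, then dosed with compounds plus a stimulation mix containing 100uM IBMX and 25uM Ro-20-1724 for 0.5hr at room temperature. cAMP was measured by HTRF competition, 1hr.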
# [18] = target: D(2) dopamine receptor (Homo sapiens) (UniProt P14416); experiment: Dopamine D2 receptor (DRD2) small molecule agonists, cell-based qHTS assay (AID 1963594); further: nearly all actives have a fitted effect of over 35% in size
# Procedure, shortened: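 HEK293 cells stably expressing DRD2 were cultured 24 h at 37 C, then given Ro20-1724 (0.1 mM final) and compounds for 10 min at room temperature. NKH477 (200nM) was then added for 30 min. cAMP was read by HTRF.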
# [19] = p53 small molecule agonists, cell-based qHTS assay (AID 1963582; active means well fitted activation curve with a large enough effect in the signal ratio in the repeat runs, not every such curve was filed as active; the % refers to the signal ratio; further: potency means the concentration at half of the fitted maximal effect)
# Procedure, shortened: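 p53RE-bla reporter cells, compounds added in DMSO after 5 h plating, incubated 16 h at 37 C. Beta-lactamase read via 2 h room-temperature LiveBLAzer B/G FRET substrate, fluorescence intensity.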
Compound,Potency [1],Potency [2],Potency [3],Potency [4],Potency [5],Potency [6],Potency [7],Potency [8],Potency [9],Potency [10],Potency [11],Potency [12],Potency [13],Potency [14],Potency [15],Potency [16],Potency [17],Potency [18],Potency [19]
C[C@H](N)C(=O)c1ccccc1,inactive,inactive,inactive,inactive,inactive,inactive,inactive,inactive,inactive,inactive,inactive,inactive,inactive,inactive,–,–,–,–,–
Oc1c(Cl)c(Cl)cc(Cl)c1Cl,inactive,inactive,inactive,inactive,–,inactive,inactive,inactive,inactive,–,–,–,inactive,–,inactive,inactive,inactive,inactive,–
COP(=S)(OC)Oc1ccc([N+](=O)[O-])cc1Cl,inactive,inactive,inactive,inactive,–,inactive,inactive,inactive,inactive,inactive,inactive,inactive,inactive,inactive,–,inactive,–,inactive,inactive
Nc1ccccc1C(=O)OC/C=C/c1ccccc1,inactive,inactive,inactive,inactive,–,inactive,–,inactive,inactive,inactive,–,–,inactive,inactive,inactive,–,–,inactive,inactive
CC(=O)/C=C/c1ccc2c(c1)OCO2,61.4 µM (active),inactive,inactive,inactive,inactive,inactive,inactive,inactive,inactive,–,–,–,–,–,–,–,–,inactive,41 µM (active)
CN1CCc2cc3c(cc2C1O)OCO3 (stereo not given),54.8 µM (active),inactive,inactive,inactive,inactive,inactive,inactive,inactive,inactive,–,–,–,inactive,–,–,–,–,inactive,–
CC(C)O.CC(C)O.OCCN(CCO)CCO.OCCN(CCO)CCO.[Ti],inactive,inactive,inactive,inactive,inactive,inactive,inactive,inactive,inactive,inactive,inactive,inactive,inactive,inactive,–,inactive,inactive,inactive,–
C[C@@H]1O[C@@H](O[C@@H]2C=C3CC[C@@H]4[C@H](CC[C@]5(C)[C@@H](c6ccc(=O)oc6)CC[C@]45O)[C@@]3(C)CC2)[C@H](O)[C@H](O)[C@H]1O,0.0106 µM (active),inactive,inactive,inactive,inactive,–,–,–,–,–,–,–,inactive,inactive,–,–,inactive,–,–
CC(C)=CC1C(C(=O)OCc2coc(Cc3ccccc3)c2)C1(C)C (stereo not given),61.2 µM (active) and 61.1 µM (active),inactive,inactive,inactive,inactive,inactive,inactive,inactive,inactive,inactive,inactive,inactive,inactive,inactive,–,inactive,–,–,–
CCOc1cc(C(C)(C)C)ccc1C1COC(c2c(F)cccc2F)=N1 (stereo not given),inactive,inactive,inactive,inactive,inactive,–,inactive,inactive,inactive,inactive,–,–,inactive,inactive,–,inactive,–,–,–
c1ccc2c(c1)cc1ccc3cccc4ccc2c1c34,inactive,inactive,inactive,inactive,inactive,inactive,inactive,–,–,–,–,–,inactive,inactive,–,–,inactive,inactive,–
CS/C(C)=N/OC(=O)N(C)SN(C)C(=O)O/N=C(\C)SC,68.6 µM (active),inactive,inactive,inactive,inactive,inactive,inactive,inactive,43.6 µM (active),inactive,inactive,inactive,inactive,inactive,–,inactive,inactive,inactive,inactive
CNN,inactive,inactive,inactive,inactive,inactive,inactive,inactive,inactive,inactive,–,inactive,inactive,inactive,inactive,–,inactive,inactive,inactive,–
CC(C)CC(C)Nc1ccc(Nc2ccccc2)cc1 (stereo not given),23.9 µM (active),inactive,inactive,inactive,inactive,45 µM (active),inactive,–,inactive,–,–,–,–,–,–,inactive,–,–,–
Nc1ccc(Cc2ccc(N)c(Cl)c2)cc1Cl,inactive,inactive,inactive,inactive,–,–,inactive,–,–,inactive,–,–,–,inactive,inactive,inactive,–,inactive,inactive
